# Laboratory results from PMC13083723 (Patterns, 2026).
# The whole screen tested about 5,400 compounds, of which about 190 (3.5%) showed an effect of 50% or more. The list comes from a sample in which strong results are over-represented; it also holds similar structures and randomly drawn compounds. Starred links: 1 amine or outer side, 2 acyl side, 3 side chain; linkers in the order of their positions; H or OH if unused. Positions of bridges follow the written chain, without caps; N, C: chain ends. Non-standard residues stand in square brackets, D forms with d. Residues, ends and D or L forms follow the SMILES beside them. *: point of attachment. X5 = NC1=N[C@@H](O)C[C@H]([C@H](N[*:1])C(=O)[*:2])N1; ΔAla(Z-3-ureido) = NC(=O)N/C=C(\N)C(=O)O; β3hOrn = NCCC[C@H](N)CC(=O)*; Dap = NC[C@H](N)C(=O)O
# Test system: Vero-E6
# Test: primary screen, phospholipidosis by LipidTOX staining; higher = more effect of the substance
# Details: 10 µM
# Procedure, shortened: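 Drug-induced phospholipidosis detected with HCS LipidTOX Red reagent in Vero-E6 cells. Compounds tested at 10 μM, with amiodarone (10 μM) as positive control and DMSO (0.1 v/v %) as vehicle.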
row,SMILES,result_ITMP [%]
1,Cn1cnc2nc(O)nc(O)c21,0.82
2,CNC(=O)CN1CCC(Oc2cc3c(Nc4cccc(Cl)c4F)ncnc3cc2OC)CC1,27.2
3,CSc1ccc([C@H]2CN3CCC[C@H]3c3ccccc32)cc1 (racemic),14.1
4,CC1(C)S[C@@H]2[C@H](NC(=O)C(C(=O)[O-])c3ccccc3)C(=O)N2[C@H]1C(=O)[O-] (some centres unmarked),-1.48
5,C[C@@H](O)[C@H]1C(=O)N2C(C(=O)[O-])=C([C@H]3CCCO3)S[C@H]12,-1.64
6,CC(=O)NCC(=O)N1[C@@H]2CC[C@H]1c1ccc(Nc3ncc(C(F)(F)F)c(NC4CCC4)n3)cc12,2.85
7,C[C@H](Cc1ccc(OCC(=O)[O-])cc1)NC[C@H](O)c1cccc(Cl)c1,-1.85
8,CCN(CC)CCOC(=O)C(c1ccccc1)c1ccccc1,3.73
9,CN1CCC(=C2c3ccccc3Sc3ccccc32)CC1,44.9
10,CCCCCCCCCCCCCC(=O)[O-].CCCCCCCCCCCCCC(=O)[O-].NC1CCCCC1N.[Pt+2],0.26
11,C=CC(=O)Nc1cccc(Oc2nc(Nc3ccc(N4CCN(C)CC4)cc3OC)ncc2Cl)c1,-1.32
12,COc1cc2c(Nc3ccc(NC(=O)c4ccccc4)cc3)ncnc2cc1OCCCN1CCOCC1,-3.61
13,O=C(O)c1ccc(/C=C2\SC(=S)N(c3cccc(C(F)(F)F)c3)C2=O)cc1,0.16
14,CCCC(CCC)C(=O)[O-],-5.85
15,CC1(S(=O)(=O)[O-])CC(=O)c2ccccc2C1=O (centres unmarked),-0.84
16,CC(N)Cc1c[nH]c2ccc(OCc3cccs3)cc12 (centres unmarked),55.2
17,CN1CCC(=C2c3ccccc3CCc3sccc32)CC1,42.6
18,CCCCC(CC)CCC(CC(C)C)OS(=O)(=O)[O-] (centres unmarked),-1.42
19,COc1cccc(CCc2ccccc2OCC(CN(C)C)OC(=O)CCC(=O)O)c1 (centres unmarked),64.3
20,COc1ccc(NC(=O)c2ccc(-c3ccc(-c4noc(C)n4)cc3C)cc2)cc1N1CCN(C)CC1,142
21,NC1CCN(c2cccc(Cl)n2)CC1,6.27
22,O=C(Nc1ncc(SCCN2CCCC2)s1)[C@]1(c2ccc(S(=O)(=O)C3CC3)cc2)C[C@H]1C1CCCCC1,55.8
23,C[C@@H](O[C@H]1OCCN(Cc2nn[nH]c2CN(C)C)[C@H]1c1ccc(F)cc1)c1cc(C(F)(F)F)cc(C(F)(F)F)c1,71.2

row,SMILES,result_ITMP [%]
1,CCCCOc1ccc(C(=O)CCN2CCCCC2)cc1,4.72
2,COc1ccccc1N1CCN(CCCCN2C(=O)c3ccccc3C2=O)CC1,-0.85
3,COc1cc(N2CCC(N3CCN(C)CC3)CC2)ccc1Nc1ncc(Cl)c(Nc2ccccc2P(C)(C)=O)n1,-0.55
4,O=C([O-])Cc1ccccc1Nc1c(Cl)cccc1Cl,-2.2
5,C=C[C@@]1(C)CC(=O)[C@]2(O)[C@@]3(C)[C@@H](O)CCC(C)(C)[C@@H]3C(OC(=O)CCN(C)C)C(OC(C)=O)[C@@]2(C)O1 (some centres unmarked),4.63
6,c1cc2c(cc1[C@H]1OC[C@H]3[C@@H]1CO[C@@H]3c1ccc3c(c1)OCO3)OCO2,-6.11
7,O=S(=O)(NCCNC/C=C/c1ccc(Br)cc1)c1cccc2cnccc12,60.8
8,C=C(c1ccccc1OCc1cccc(Cl)c1)n1ccnc1,2.27
9,Oc1ccc2c3c1OC1C(O)CCC4(O)C(C2)N(CC2CCC2)CCC314 (centres unmarked),1.96
10,CN1[C@@H]2C[C@@H](O)C[C@H]1[C@@H]1O[C@@H]12,17.2
11,CO[C@H]1/C=C/O[C@@]2(C)Oc3c(C)c(O)c4c(O)c(cc([O-])c4c3C2=O)NC(=O)/C(C)=C\C=C\C(C)[C@H](O)[C@@H](C)[C@@H](O)[C@@H](C)[C@H](OC(C)=O)[C@@H]1C (some centres unmarked),-1.11
12,C[C@]12CCC(=O)C=C1CCC1C2CC[C@@]2(C)C1CC[C@@H]2O (some centres unmarked),2.46
13,CN1CCN(CCCN2c3ccccc3Sc3ccc(S(=O)(=O)N(C)C)cc32)CC1,50.3
14,C[N+]1([O-])[C@@H]2C[C@@H](OC(=O)[C@H](CO)c3ccccc3)C[C@H]1[C@@H]1O[C@@H]12 (some centres unmarked),-4.04
15,C[C@H]1O[C@@H](O[C@H]2CC[C@@]3(C)[C@H](CC[C@@H]4[C@@H]3C[C@@H](O)[C@]3(C)[C@@H](C5=CC(=O)OC5)CC[C@]43O)C2)C[C@H](O)[C@@H]1O[C@H]1C[C@H](O)[C@H](O[C@H]2C[C@H](O)[C@H](O[C@@H]3O[C@H](CO)[C@@H](O)[C@H](O)[C@H]3O)[C@@H](C)O2)[C@@H](C)O1,-9.7
16,C[C@H](CCC(=O)O)[C@H]1CC[C@H]2[C@@H]3CC[C@@H]4C[C@H](O)CC[C@]4(C)[C@H]3C[C@H](O)[C@]12C,0.11
17,O=C(O)c1cnn(-c2nc3cc(Cl)c(OC(F)(F)F)cc3[nH]2)c1,-2.3
18,Nc1ncnc2c1c(-c1cccc(OCc3ccccc3)c1)cn2C1CC(CN2CCCC2)C1 (stereo in doubt),41.5
19,COC1/C=C\OC2(C)Oc3c(C)c(O)c4c(O)c(cc([O-])c4c3C2=O)NC(=O)/C(C)=C\C=C/C(C)C(O)C(C)C(O)C(C)C(OC(C)=O)C1C (centres unmarked),-0.32
20,N=C(N)SCCc1ccc(OCc2ccc([N+](=O)[O-])cc2)cc1,70
21,COc1cc(Nc2c(C#N)cnc3cc(OCCCN4CCN(C)CC4)c(OC)cc23)c(Cl)cc1Cl,68
22,CCC[C@@H]1CC2=CC(=O)CC[C@]2(C)[C@H]2CC[C@@]3(C)[C@@H](CC[C@@]3(O)CCC(=O)[O-])[C@H]12,-2.26
23,O=C(NCCN1CCOCC1)c1ccc(Cl)cc1,-6.19

row,SMILES,result_ITMP [%]
1,CCOc1ccc(C(=O)OCCN(CC)CC)cc1,0.82
2,N=C(N)Nc1nc(CSCCN/C=N/S(=O)(=O)c2ccc(Br)cc2)cs1,0.59
3,O=C(c1ccc(-c2ccc(Cl)cc2)o1)N(Cc1ccccn1)c1ccc(N2CCNCC2)cc1,104
4,COc1cc2c(Nc3ccc(Br)cc3F)ncnc2cc1OCC1CCN(C)CC1,105
5,CCN(CC)CCOc1ccc(Nc2ncc3cc(-c4c(Cl)cccc4Cl)c(=O)n(C)c3n2)cc1,24.2
6,COC(=O)N[C@H](C(=O)N1CCC[C@H]1c1ncc(-c2ccc3c(c2)O[C@@H](c2ccccc2)n2c-3cc3cc(-c4cnc([C@@H]5CCCN5C(=O)[C@@H](NC(=O)OC)C(C)C)[nH]4)ccc32)[nH]1)C(C)C,3.24
7,CCN(CC)CCCC(C)Nc1c2ccc(Cl)cc2nc2ccc(OC)cc12 (centres unmarked),110
8,CN1CCN(C(=O)CN[C@@H]2C[C@H]2c2ccc(OCc3ccccc3)cc2)CC1,87.7
9,CN1CCN(Cc2ccc(Nc3ncc(Cl)c(Nc4ccccc4S(=O)(=O)N(C)C)n3)cc2)CC1,1.65
10,COc1cc[nH]c2ncc(C(=O)C(=O)N3CCN(C(=O)c4ccccc4)C[C@H]3C)c1-2,-6.29
11,CN1CC[C@@H]2CN3CCc4cccc(c43)[C@@H]2C1,5.83
12,O=C(CCc1ccncc1)NNC(=O)N1Cc2ccccc2Oc2ccc(Cl)cc21,-1.3
13,C[C@]12C=CC(=O)C=C1CCC1C2[C@@H](O)C[C@@]2(C)C1CC[C@]2(O)C(=O)COC(=O)CCC(=O)O (some centres unmarked),-5.57
14,O=C(O[C@H]1CN2CCC1CC2)N1CCc2ccccc2[C@@H]1c1ccccc1,59.2
15,Cn1ncnc1COc1nn2c(-c3cc(F)ccc3F)nnc2cc1C(C)(C)C,-6.83
16,O=c1c(-c2ccc(O)cc2)coc2c(O[C@@H]3O[C@H](CO)[C@@H](O)[C@H](O)[C@H]3O)c(O)ccc12,-5.15
17,CCCCOc1cc(C(=O)OCCN(CC)CC)ccc1N,18.9
18,CSc1ccccc1Nc1nc(N2CCNCC2)nc2c(NCC3CC3)ncnc12,79.3
19,C=CCc1ccccc1OCC(O)CNC(C)C (centres unmarked),12.1
20,NC(=O)C1CCCc2c1[nH]c1ccc(Cl)cc21 (centres unmarked),-0.07
21,Nc1ncccc1-c1nc2ccc(-c3ccccc3)nc2n1-c1ccc(C2(N)CCC2)cc1,91.9
22,CN(C)C(=O)C(CCN1CCC(O)(c2ccc(Cl)cc2)CC1)(c1ccccc1)c1ccccc1,67.2
23,CC(C)(N)c1cc(C(=O)N[C@@H]2CCc3ccc(OC4=C5CCC(=O)N=C5NC=C4)cc3C2)cc(C(F)(F)F)c1,28.9

row,SMILES,result_ITMP [%]
1,Oc1ncc(F)cn1,-8.73
2,COc1cc2ncnc(Nc3ccc(Cl)cc3F)c2cc1OC,-0.91
3,Cc1ccc(-c2n[nH]c3c2C(c2cccc(O)c2)N(c2ccc(C(=O)O)cc2)C3=O)cc1 (centres unmarked),0.62
4,CC(C)(C)NCC(O)COc1cccc2c1C[C@H](O)[C@H](O)C2 (mixture of isomers),-2.49
5,CC(=O)C1=C(O)[C@]2(C)C(=CC1=O)Oc1c(C(C)=O)c(O)c(C)c(O)c12,-3.21
6,COc1cc(C(=O)NCC2(N(C)C)CCCC2)cc(OC)c1OCc1ccccc1,25.4
7,COC(=O)[C@@]12OC[C@]34[C@H]([C@@H](O)[C@@H]1O)[C@@]1(C)CC(=O)C(O)=C(C)[C@@H]1C[C@H]3OC(=O)[C@H](OC(=O)/C=C(\C)C(C)C)[C@@H]24,-3.12
8,COc1ccc2cccc(N3CCN(CCNC(=O)c4ccc(F)cc4)CC3)c2c1,14
9,CCN(CC)CCNC(=O)COc1ccc(OC)cc1,-4.1
10,CC(=O)O[C@H]1CC[C@@]2(C)C(=CC(=O)[C@@H]3[C@@H]2CC[C@]2(C)C(=O)CC[C@@H]32)C1,-7.66
11,C[C@H](CSC(=O)c1ccccc1)C(=O)N1C[C@@H](Sc2ccccc2)C[C@H]1C(=O)[O-],-1.35
12,O=C(NCC(=O)N1CC[C@H](N[C@H]2CC[C@@](O)(c3ccc(-c4ncccn4)cn3)CC2)C1)c1cccc(C(F)(F)F)c1,-0.29
13,NCCC[C@H](N)CC(=O)N[C@H]1CNC(=O)[C@H]([C@H]2C[C@H](O)N=C(N)N2)NC(=O)/C(=C/NC(N)=O)NC(=O)[C@H](CO)NC(=O)[C@H](CO)NC1=O (β3hOrn-[Dap]SS[ΔAla(Z-3-ureido)][X5]; lactam 1-C),-3.72
14,CC(CN1c2ccccc2Sc2ccccc21)N(C)C (centres unmarked),55.4
15,C[C@@H](Oc1cc(-c2cnn(C3CCNCC3)c2)cnc1N)c1c(Cl)ccc(F)c1Cl,75
16,O=C(N[C@H]1CN2CCC1CC2)c1cnc2ccsc2c1O,-2.55
17,CC(C)[C@@H](C)/C=C/[C@@H](C)[C@H]1CC[C@H]2C3=CC=C4C[C@@H](O)CC[C@]4(C)[C@H]3CC[C@]12C,-5.48
18,Cc1cc(-c2cc(O)ccc2Cl)cc2nnc(Nc3ccc(OCCN4CCCC4)cc3)nc12,-2.38
19,CC[C@@H]1C(=O)N(C)c2cnc(Nc3ccc(C(=O)N[C@H]4CC[C@H](N5CCN(CC6CC6)CC5)CC4)cc3OC)nc2N1C(C)C,81.5
20,COc1cc2ncnc(Nc3cccc(Cl)c3F)c2cc1OC(=O)N1CCN(C)C[C@H]1C,10.7
